# Laboratory results published in PubChem BioAssay (EPA / NIEHS).
# “And” between values parts separate entries of the source, which are not always exact repeats. Equal entries are not always repeated. Results filed as inconclusive are left out. Some compounds were tested as several samples or in several runs, with calls that do not always agree. The source made the active and inactive calls. How the source made its calls, unless noted: active means hit-call score of the fitted dose curve at least 0.9, where 1 is the maximum; inactive means score below 0.9.
# Assays:
# [1] = CCTE_Shafer_MEA_acute_spike_number: CCTE's Neural Acute Assay for Total Number of Spikes, Shafer Lab (AID 2284008);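 on AC50: curve fitted for decrease in spike count so AC50 reflects inhibitors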
# How it was run: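 Cortical neurons from rat, matured to DIV 13 or 15 on microelectrode arrays, are recorded at 37 C before and during 40-min exposure to 0.03-40 uM compound. Wells need >/= 10 active electrodes.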
# [2] = CCTE_Shafer_MEA_acute_firing_rate_mean: CCTE's Neural Acute Assay for Mean Firing Rate, Shafer Lab (AID 2284009);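 further: analyzed for loss of signal so actives lower firing rate relative to DMSO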
# How it was run: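 Rat primary cortical neurons on 48-well MEA plates, dosed at 0.03-40 uM on DIV 13 or 15; 40 min spontaneous activity recorded at 37 C before and after compound. Spike rate per electrode averaged per well, expressed as percent change from baseline.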
# [3] = CCTE_Harrill_HTTr_Viability_MCF7: CCTE's 6-hour Cell Viability Assessment for the High-Throughput Transcriptomics (HTTr) Platform, in MCF-7 cells cultured in DMEM + 10% fetal bovine serum, Harrill Lab (AID 2284010)
# How it was run: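 Membrane integrity was scored by high-content imaging of propidium iodide dye exclusion after a 6 h exposure across an eight-point dilution series. Data were fitted bidirectionally relative to DMSO as negative control and baseline.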
# [4] = CCTE_Harrill_HTTr_Apoptosis_MCF7: CCTE's 6-hour Apoptosis Assessment for the High-Throughput Transcriptomics (HTTr) Platform, in MCF-7 cells cultured in DMEM + 10% fetal bovine serum, Harrill Lab (AID 2284011)
# How it was run: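 Cells are dosed with test chemicals at eight concentrations and imaged 6 hours later for caspase-3/7 activity using a green fluorogenic detection reagent. Activity is fitted in both directions against DMSO controls.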
# [5] = CCTE_Harrill_HTTr_CellCount_MCF7: CCTE's Cell Proliferation Assessment for the High-Throughput Transcriptomics (HTTr) Platform, Harrill Lab (AID 2284012; active means hit-call score of the fitted dose curve at least 0.9, where 1 is the maximum;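 further: cells exposed to compound for six hours; intended direction is loss of nuclei count meaning fewer cells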)
# How it was run: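 MCF-7 cells were exposed for 6 h to an eight-point dilution series; Hoechst-labeled nuclei were counted by high content imaging. Curves were fitted bidirectionally against DMSO as negative control and baseline, with signal loss indicating reduced cell count.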
# [6] = CCTE_Shafer_MEA_acute_burst_number: CCTE's Neural Acute Assay for Single-Electrode Bursts, Shafer Lab (AID 2284013)
# How it was run: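 Primary rat cortical neurons on 16-electrode MEA wells, treated on DIV 13 or 15 with compound at 0.03-40 uM. Single-electrode burst count from 40-min recordings at 37 C before and after exposure; percent change from baseline per well, DMSO negative control.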
# [7] = CCTE_Shafer_MEA_acute_burst_duration_mean: CCTE's Neural Acute Assay for Mean Burst Duration, Shafer Lab (AID 2284014);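 further: hits are decreases in mean burst duration relative to DMSO controls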
# How it was run: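 Rat primary cortical neurons on 48-well MEA, treated at DIV 13 or 15 with 0.03-40 uM in at least 3 wells. Value is percent change in mean burst duration, comparing 40 min recordings at 37 C before and during exposure.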
# [8] = CCTE_Shafer_MEA_acute_per_burst_spike_number_mean: CCTE's Neural Acute Assay for Average Number of Spikes Per Burst, Shafer Lab (AID 2284015);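 further: hits are decreases in mean spikes per burst versus baseline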
# How it was run: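 We recorded spontaneous network firing of rat cortical neurons for 40 min before and 40 min during exposure to compound at 0.03-40 uM, at 37 C. Spikes were detected adaptively at 8x rms noise, and the change in average spikes per burst was fitted against DMSO.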
# [9] = CCTE_Shafer_MEA_acute_interburst_interval_mean: CCTE's Neural Acute Assay for Mean Interburst Interval, Shafer Lab (AID 2284016);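 further: percent change of mean interburst interval versus each well's own pre-dose baseline; curves fitted for decrease in interburst interval relative to DMSO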
# How it was run: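 MEA recording of spontaneous network bursting in primary rat cortical cultures; mean interburst interval was compared before and after a 40-min compound exposure (0.03-40 uM) and expressed as percent change, relative to DMSO.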
# [10] = CCTE_Simmons_MITO_viability: CellTiter-Glo Viability Assessment for CCTE's HepG2 Seahorse XF Respirometric Screening Assay [post-hoc], Simmons Lab (AID 2284007; active means hit-call score of the fitted dose curve at least 0.9, where 1 is the maximum;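 on AC50: cells exposed to chemical for 90 min before the ATP read; actives lower ATP signal relative to DMSO baseline meaning reduced viability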)
# How it was run: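 HepG2 cells from the Seahorse XF respirometry run were exposed 90 min to a 7-point series, 125 nM–100 uM final, DMSO vehicle; ATP content then read by luciferase luminescence. Three biological replicates, technical singles; loss of signal fitted versus DMSO.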
Compound,outcome [1],outcome [2],outcome [3],outcome [4],outcome [5],outcome [6],outcome [7],outcome [8],outcome [9],outcome [10],AC50 [1],AC50 [2],AC50 [6],AC50 [10],AC50 [8],AC50 [9],AC50 [7]
COc1ccc(C(c2ccc(OC)cc2)C(Cl)(Cl)Cl)cc1,inactive,inactive,inactive,inactive,inactive,inactive,inactive,inactive,inactive,,,,,,,,
CC1COC(Cn2cncn2)(c2ccc(Oc3ccc(Cl)cc3)cc2Cl)O1 (stereo not given),,,inactive,inactive,inactive,,inactive,inactive,inactive,inactive,3.53 µM (active),3.53 µM (active),5.26 µM (active),,,,
CCCC1COC(Cn2cncn2)(c2ccc(Cl)cc2Cl)O1 (stereo not given),inactive,inactive,inactive,inactive,,inactive,inactive,,inactive,,,,,26.5 µM (active),20 µM (active),,
C=CCC1=C(C)C(OC(=O)C2C(C=C(C)C)C2(C)C)CC1=O (stereo not given),inactive,inactive,inactive,inactive,,inactive,inactive,inactive,inactive,inactive,,,,5.17 µM (active),2.93 µM (active),3.88 µM (active),
OC(c1ccc(Cl)cc1)(c1cncnc1)c1ccccc1Cl (stereo not given),,,inactive,inactive,inactive,,,,,inactive,0.792 µM (active),0.803 µM (active),0.882 µM (active),,5 µM (active),3.27 µM (active),5 µM (active)
N#CC(CCc1ccc(Cl)cc1)(Cn1cncn1)c1ccccc1 (stereo not given),inactive,inactive,inactive,inactive,inactive,inactive,inactive,inactive,inactive,inactive,,,,,,,
COC(=O)C(C)Oc1ccc(Oc2ccc(Cl)cc2Cl)cc1 (stereo not given),inactive,inactive,inactive,inactive,inactive,inactive,inactive,inactive,inactive,,,,,,,,
C=CCC1=C(C)[C@@H](OC(=O)[C@@H]2[C@@H](C=C(C)C)C2(C)C)CC1=O,,,inactive,inactive,,,inactive,inactive,inactive,inactive,4.06 µM (active),4.06 µM (active),4.02 µM (active),,,,
CC(C)Oc1cc(-n2nc(C(C)(C)C)oc2=O)c(Cl)cc1Cl,inactive,inactive,inactive,inactive,inactive,inactive,inactive,inactive,,inactive,,,,,,4.16 µM (active),
CON(C)C(=O)Nc1ccc(Cl)c(Cl)c1,inactive,inactive,inactive,inactive,,inactive,inactive,inactive,inactive,inactive,,,,,,,
COC(=O)N(OC)c1ccccc1COc1ccn(-c2ccc(Cl)cc2)n1,,,inactive,inactive,,,inactive,,inactive,inactive,0.0781 µM (active),0.0783 µM (active),0.0942 µM (active),,2.16 µM (active),,
COc1nc(NC(C)C)nc(NC(C)C)n1,,,inactive,inactive,,,,,,inactive,,,,,,,
CCOP(=S)(OCC)SCn1c(=O)oc2cc(Cl)ccc21,inactive,inactive,inactive,inactive,inactive,inactive,,inactive,,,,,,,,30.2 µM (active),20 µM (active)
N#Cc1cc(Br)c(O)c(Br)c1,,,inactive,inactive,inactive,,,,,,,,,10.8 µM (active),,,
CC(C)(C)c1ccc(CSc2cnn(C(C)(C)C)c(=O)c2Cl)cc1,,,inactive,inactive,,,,,,,0.0249 µM (active),0.0249 µM (active),0.019 µM (active),0.411 µM (active),3.63 µM (active),0.492 µM (active),5.1 µM (active)
N#Cc1nn(-c2c(Cl)cc(C(F)(F)F)cc2Cl)c(N)c1S(=O)C(F)(F)F (stereo not given),,,inactive,inactive,inactive,inactive,inactive,inactive,inactive,inactive,10.3 µM (active) and 9.11 µM (active),10.3 µM (active) and 9.11 µM (active),,,1.87 µM (active),8.32 µM (active),
Cc1ccc(-c2c(Cl)nc(C#N)n2S(=O)(=O)N(C)C)cc1,inactive,inactive,inactive,inactive,,inactive,inactive,inactive,,inactive,,,,,,6.03 µM (active),
CCc1nn(C)c(C(=O)NCc2ccc(C(C)(C)C)cc2)c1Cl,,,inactive,inactive,,,,,,,,,,0.217 µM (active),,,
CCCCNC(=O)OCC#CI,,,inactive,inactive,inactive,inactive,inactive,inactive,,inactive,10.2 µM (active),10.2 µM (active),,,,31.4 µM (active),
